Assay outcomes (PubChem)
KB-V1 cytotox – KB-V1 MDR subline cytotoxicity; KB-V1 MDR cells viability, CellTiter-Glo, 72 h; Potency, µM (series often up to 46.1 µM), actives largely listed as cytotoxic; 3.4% of 400,000 active; note: nearly all actives have a fitted effect of over 60% in size
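Compound-treated KB-V1 multidrug-resistant cells, 72 h, 37 degrees C; viability by CellTiter-Glo. Fitted qHTS curves give the values.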
TDP1 cell CPT – DT40-hTDP1 cell growth loss with CPT. 12% of 420,000 active. Potency, µM (doses to about 46.2 µM), usual class: inhibitors. chicken DT40 Tdp1-/-;hTDP1 cells + 20 nM CPT, ATP luminescence, 48 h; note: nearly all actives have a fitted effect of over 55% in size
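Chicken DT40 Tdp1-/- cells stably complemented with human TDP1 were seeded at 400 cells/well in medium containing 20 nM camptothecin, exposed to pin-transferred compounds, and grown at 37 °C for at least 48 hr. Viability was read as ATP luminescence.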
HT1080-NT tox – kills 2HG-producing HT-1080-NT fibrosarcoma cells | Potency, µM (titrated, usually from 46.1 µM), hits mostly cytotoxic | AID 686970 | HT-1080-NT fibrosarcoma viability, CellTiter-Glo ATP luminescence, 48 h | 1.6% of 360,000 active;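 note: NT is the 2HG producing partner of a matched IDH1 knockdown line; nearly all actives have a fitted effect of over 55% in size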
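A 48-hour cytotoxicity screen used HT-1080-NT cells plated 2 hours before compound delivery. ATP-based CellTiter-Glo luminescence measured viability, normalized to DMSO and no-cell controls.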
HT1080 IDH1KD tx – kills HT-1080 cells with IDH1 knockdown | HT-1080 IDH1 knockdown viability, ATP luminescence, 48 h | AID 686971 | Potency, µM (highest dose often 46.1 µM), hits mostly cytotoxic | 2% of 360,000 active
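Cytotoxicity counter-line: IDH1KD HT-1080, 48 h, CellTiter-Glo. Curves classed by r2, magnitude and activity.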
TDP1 cell noCPT – qHTS for Inhibitors of human tyrosyl-DNA phosphodiesterase 1 (TDP1): qHTS in cells in absence of CPT. Potency, µM (series often up to 46.2 µM), hits mostly inhibitors. DT40 Tdp1-/- hTDP1 cells, no CPT, ATP luminescence, 48 h. 15% of 420,000 active; note: nearly all actives have a fitted effect of over 55% in size
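Growth of hTDP1-complemented DT40 Tdp1-knockout cells is measured by ATP luminescence after at least 48 hr compound exposure at 37 °C, with DMSO substituting for the 20 nM CPT used in the parallel screen.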
KB-3-1 tox – kills parental KB-3-1 adenocarcinoma cells; KB-3-1 viability, CellTiter-Glo ATP luminescence, 72 h; Potency, µM (series often up to 46.1 µM), hits mostly cytotoxic; 1.4% of 400,000 active; AID 1347075; note: nearly all actives have a fitted effect of over 60% in size
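Cytotoxicity in the drug-sensitive parental line KB-3-1 was scored as loss of CellTiter-Glo luminescence following 72 h incubation with compound. Values come from curve fitting of normalized concentration-response data.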
Of the large screens only hits and unclear results are named; the others gave an inactive call. A selection: hits, their analogues and other compounds. The true share with any hit is near 19%. Calls come from the whole dose curve; as a rule, active = well fitted curve in the direction sought with a large enough effect; inconclusive = small, poorly fitted or top-dose-only effect, or another doubt; inactive = no such curve, though single readings can be large; an effect the other way counts as inactive or inconclusive.

CCCCn1c(N)c(N(CCOC)C(=O)CN2C(=O)C3CCCCC3C2=O)c(=O)[nH]c1=O (stereo not given)	KB-V1 cytotox inconclusive
O=C(c1ccc2c(c1)OCO2)N1CCN(CCN2C(=O)c3cccc4cccc(c34)C2=O)CC1	HT1080-NT tox inconclusive
COc1cc(/C=C/C(=O)OCC(=O)N2CCc3ccccc32)cc(OC)c1OC	TDP1 cell CPT inconclusive, TDP1 cell noCPT inconclusive
Cc1cccc(C(=O)Nc2cccc(C(=O)OCc3cc(=O)n4ccsc4n3)c2)c1	none (no result: HT1080-NT tox, HT1080 IDH1KD tx)
CC(C)C[C@H]1CNC(=S)N1C[C@H]1CCCN1C[C@H](Cc1ccccc1)N1C[C@H](Cc2ccc(O)cc2)N(CCc2ccccc2)C1=S	KB-V1 cytotox inconclusive, TDP1 cell CPT 23.1µM, HT1080-NT tox inconclusive, TDP1 cell noCPT 13µM, KB-3-1 tox inconclusive
COCCNC(=O)/C(C#N)=C/c1c(N2CCN(c3ccccc3)CC2)nc2ccccn2c1=O	TDP1 cell noCPT 18.4µM
O=C(NCCCO)c1cc2c([nH]c3ccccc32)c(-c2ccccc2)n1	KB-V1 cytotox inconclusive, TDP1 cell CPT 14.6µM, TDP1 cell noCPT 13µM, KB-3-1 tox inconclusive
O=C(CSc1ccc(Cl)cc1)Nc1cccc(NC(=O)c2ccco2)c1	TDP1 cell CPT inconclusive
O=C(Nc1ccc(NC(=O)C2CC2)cn1)c1ccccc1	none
O=C(CSc1nnnn1-c1ccc2c(c1)OCCO2)N1CCN(C(=O)c2ccco2)CC1	KB-V1 cytotox inconclusive, TDP1 cell noCPT inconclusive
Cc1ccc(NC(=O)CSCC(=O)N=c2sccn2C)cc1	TDP1 cell noCPT inconclusive
COc1ccc(/C=N/NS(=O)(=O)c2ccccc2)cc1OS(=O)(=O)c1ccc(C)cc1	KB-V1 cytotox 18.4µM, TDP1 cell CPT inconclusive, TDP1 cell noCPT 18.4µM
COc1ccc(-c2nc(CCNC(=O)c3ccco3)cs2)cc1OC	TDP1 cell CPT inconclusive, TDP1 cell noCPT 20.6µM
O=c1oc2ccc(Br)cc2cc1S(=O)(=O)c1ccc(F)cc1	KB-V1 cytotox inconclusive, HT1080-NT tox inconclusive, HT1080 IDH1KD tx 15µM, KB-3-1 tox 29µM
Cc1cccc(NC(=O)Cn2ccn(-c3ccc4c(c3)OCCO4)c(=O)c2=O)c1	KB-V1 cytotox inconclusive
O=C(NCc1ccc(Cl)c(Cl)c1)c1cc(C2CCCCN2C(=O)c2ccccn2)on1 (stereo not given)	TDP1 cell CPT 10.3µM, TDP1 cell noCPT 18.4µM
Cc1onc(-c2ccccc2)c1C(=O)N/N=C/c1cc(Br)c(O)c(Br)c1	TDP1 cell CPT inconclusive, TDP1 cell noCPT inconclusive (no result: KB-V1 cytotox, KB-3-1 tox)
Cc1ccccc1OCC(=O)NCC(c1cccs1)N1CCOCC1 (stereo not given)	KB-V1 cytotox 16µM, TDP1 cell CPT inconclusive, TDP1 cell noCPT inconclusive, KB-3-1 tox inconclusive
C=CC[C@@H](CC(=O)N[C@@H](CO)Cc1ccccc1)C(=O)N[C@H](COC(=O)[C@@H](CC=C)Cc1ccc(F)cc1)Cc1ccccc1	TDP1 cell CPT inconclusive, TDP1 cell noCPT inconclusive
CC[C@@H](C)[C@H](NC(=O)OC(C)(C)C)c1nnc(S(=O)(=O)Cc2cc(C)ccc2C)o1	KB-V1 cytotox inconclusive, TDP1 cell CPT 1.3µM, HT1080-NT tox 16µM, HT1080 IDH1KD tx 10µM, TDP1 cell noCPT 2.3µM
O=S(=O)(NC1=NCCC1)c1cccc(NC(=S)NCCc2ccccc2)c1	TDP1 cell noCPT inconclusive
CN(CC(=O)Nc1ccc(Cl)c(C(F)(F)F)c1)C(=O)c1ccc2c(c1)NC(=O)CS2	TDP1 cell CPT inconclusive, TDP1 cell noCPT 23µM
CC(C)N(C(=O)CSc1nc2ccccc2n1Cc1ccc(F)cc1)C(C)C	KB-V1 cytotox inconclusive, TDP1 cell CPT 23µM, HT1080 IDH1KD tx inconclusive, TDP1 cell noCPT inconclusive, KB-3-1 tox inconclusive
COC(=O)CC1Oc2ccccc2N(Cc2ccc(C)cc2)C1=O (stereo not given)	TDP1 cell CPT 16µM, TDP1 cell noCPT 26µM
CC(C)(C)OC(=O)N(Cc1ccccc1)Cc1cccc(OCc2cccc(NC(=O)c3ccccc3)c2)c1	TDP1 cell CPT 23µM, TDP1 cell noCPT 23µM
CNC(=O)/C(C#N)=C1/SC(Cc2ccc(F)cc2)C(=O)N1c1ccccc1 (stereo not given)	KB-V1 cytotox inconclusive
O=C(N/N=C/c1c[nH]c2ccccc12)C1CC1c1ccccc1 (stereo not given)	KB-V1 cytotox inconclusive, TDP1 cell CPT 12µM, TDP1 cell noCPT 21µM
COC(=O)c1ccc(NC(=O)N(c2ccccc2)c2ccccc2)cc1	TDP1 cell noCPT inconclusive
Oc1ccc(CCNc2ncnc3ccc(Cl)cc23)cc1	KB-V1 cytotox inconclusive, TDP1 cell CPT 2.6µM, HT1080 IDH1KD tx inconclusive, TDP1 cell noCPT 2.3µM
COc1cc(OC)cc(C(=O)NNC(=O)c2cc(S(=O)(=O)N3CCOCC3)ccc2F)c1	HT1080 IDH1KD tx inconclusive
Clc1cccc(CN2CCc3c([nH]c4ccccc34)C2)c1Cl	TDP1 cell CPT inconclusive, TDP1 cell noCPT 23µM
COCCCNC(=O)CCN1N=C(c2ccccc2)CCC1=O	none
CN(C(=O)COC(=O)CNC(=O)c1sc2ccccc2c1Cl)C1CCS(=O)(=O)C1 (stereo not given)	KB-V1 cytotox inconclusive
Cc1ccc(S(=O)(=O)N/N=C/c2cccc(OC3CSC3)c2)cc1	TDP1 cell CPT inconclusive, TDP1 cell noCPT inconclusive, KB-3-1 tox inconclusive
Cn1c(=O)n(C)c2cc(N3CCOCC3)c(NS(=O)(=O)c3ccc(F)cc3)cc21	TDP1 cell CPT inconclusive, TDP1 cell noCPT inconclusive (no result: HT1080-NT tox, HT1080 IDH1KD tx)
COC(=O)[C@@]1(Cc2ccc(OC)cc2)[C@@H]2C(=CC(=O)[C@H]2CC(=O)C(=O)N(C)C)CN1C(=O)c1ccccc1	KB-V1 cytotox inconclusive, HT1080-NT tox inconclusive, HT1080 IDH1KD tx inconclusive, TDP1 cell noCPT 16µM, KB-3-1 tox 16µM
Cn1c(N)c(N=O)c(=O)n(C)c1=S	TDP1 cell noCPT inconclusive
Cc1ccc(CO/N=C\Cc2snc(Sc3ncc(C(F)(F)F)cc3Cl)c2C#N)cc1	TDP1 cell CPT inconclusive, TDP1 cell noCPT inconclusive
CC(C)Cn1c(N)c(C(=O)COC(=O)c2cc(-c3ccccc3)nc3ccccc23)c(=O)n(C)c1=O	KB-V1 cytotox inconclusive, TDP1 cell CPT 20.6µM, TDP1 cell noCPT 16.4µM, KB-3-1 tox inconclusive
COc1cc2cc(C)nc(Cc3cccc4ccccc34)c2cc1OC	TDP1 cell CPT 15µM, HT1080-NT tox inconclusive, HT1080 IDH1KD tx inconclusive, TDP1 cell noCPT 23µM
Cc1ccc2[nH]c(C(=O)N/N=C/c3ccccc3O)c(C)c2c1	TDP1 cell CPT 4.6µM, HT1080-NT tox inconclusive, HT1080 IDH1KD tx 2.6µM, TDP1 cell noCPT 4.6µM, KB-3-1 tox inconclusive
Fc1ccc(COc2ccc(Br)cc2CNCc2ccncc2)cc1	KB-V1 cytotox 2.91µM, TDP1 cell CPT inconclusive, HT1080 IDH1KD tx inconclusive, TDP1 cell noCPT inconclusive
CC1CN(C(=O)Cn2c(=O)oc3ccccc32)CC(C)O1 (stereo not given)	none
